Reference: paper PMC7819943, “Rice protein-binding microarrays: a tool to detect cis-acting elements near promoter regions in rice”
Over roughly 35,000 sequences, “fluorescence intensity (a.u.)” has its median near 10,000; the highest 2% begin near 52,000. The sample as a whole holds a higher share of the highest values than the screen did.

Biological target: T1, OsWOX13 (Oryza sativa, UniProt Q5QMM3 1-267)
T1 sequence: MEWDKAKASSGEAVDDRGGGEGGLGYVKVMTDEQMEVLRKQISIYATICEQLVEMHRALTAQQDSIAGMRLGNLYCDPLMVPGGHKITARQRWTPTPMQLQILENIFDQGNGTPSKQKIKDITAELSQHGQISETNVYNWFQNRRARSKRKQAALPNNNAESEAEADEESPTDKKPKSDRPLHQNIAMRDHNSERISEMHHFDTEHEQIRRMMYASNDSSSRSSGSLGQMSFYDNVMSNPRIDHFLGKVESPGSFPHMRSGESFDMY
Assay: protein-binding microarray (RPBM); PBS, 2% BSA, 51.3 ng/ul salmon testes DNA, 50 uM zinc acetate, 200 nM TF, 25 C, 1 h; high values mean tight binding
Settings: protein: recombinant; tags: N-terminal polyhistidine and DsRed monomer fusion (pET32a); label: CyDye5-dUTP incorporated in the synthesized complementary strand; 3' TTTTT single-stranded linker to array surface; dsDNA, one strand shown
How it was run: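 The binding signal for each feature is its fluorescence intensity in arbitrary units. An Axon 4000B scanner was used to read a custom Agilent array that had been made double-stranded with Cy5-dUTP primer extension, blocked with 2% BSA, incubated at 25 °C for 1 h with 200 nM protein in PBS, 2% BSA, salmon testes DNA and 50 µM zinc acetate, and washed. The protein was an N-terminal polyhistidine–DsRed transcription factor fusion from E. coli BL21-CodonPlus, purified on Ni–NTA.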

| Sequence | binding signal |
| --- | --- |
| GTGCTCTTGATTGGCACATGAGCCTTGGCGGCGGTGACCTCGGAGTCACCTAGTGCAG | 35600 fluorescence intensity (a.u.) |
| TCGAAAGTAATTAGTACTAGATTGATTGTCAGTTCAGTCTCGGAGTCACCTAGTGCAG | 53100 fluorescence intensity (a.u.) |
| GTTAACTAATTAGGGCGTATGAACAAGTCATCGTGGCAGTCGGAGTCACCTAGTGCAG | 23000 fluorescence intensity (a.u.) |
| TAATAGATAGATAGATAGATAGATAGATTAGTAATTTAGACGGAGTCACCTAGTGCAG | 30600 fluorescence intensity (a.u.) |
| CCAAATTCATTAAAATTAACAATAACAATTATATTTGTTTCGGAGTCACCTAGTGCAG | 10900 fluorescence intensity (a.u.) |
| ATTAATTGGTCGTGTATTAGCAAACGATATATATATCGGTCGGAGTCACCTAGTGCAG | 50500 fluorescence intensity (a.u.) |
| TTATACATCCAAATTTGATTGTTGCGTGCTTATTTTGTTGCGGAGTCACCTAGTGCAG | 13700 fluorescence intensity (a.u.) |
| AGTGTAATTAACTTTCTTCTTCTCTCCAACTGCTTCAGCTCGGAGTCACCTAGTGCAG | 11200 fluorescence intensity (a.u.) |
| AATAAATTGTGTGGAAATTTAGCTTGCCCAATCAGATTGACGGAGTCACCTAGTGCAG | 16000 fluorescence intensity (a.u.) |
| AGTTAATGAAATAATGCCAGCCTGCTGTCTTCTGATTATCCGGAGTCACCTAGTGCAG | 6010 fluorescence intensity (a.u.) |
| AATTCTAATATATTTGATTGTTTCAAAATAAAGTCTTTGCCGGAGTCACCTAGTGCAG | 14700 fluorescence intensity (a.u.) |
| GTTACTGTGATTTGTTTCACGAAGCCCCATGTTTTGAGCCCGGAGTCACCTAGTGCAG | 11700 fluorescence intensity (a.u.) |
| GCTGATTGCCATTGATTCATATTCATTGTGTGCCATCTGGCGGAGTCACCTAGTGCAG | 58800 fluorescence intensity (a.u.) |
| GTAAATATTAATGAATTGCTTGTTTATGTTTAAATAAATGCGGAGTCACCTAGTGCAG | 4960 fluorescence intensity (a.u.) |
| TATATGGATTAACAGATAATTAGCAGCGGGGTTAGCAAAACGGAGTCACCTAGTGCAG | 21000 fluorescence intensity (a.u.) |
| AGACTTAATTGTAACTGTGTACTACTACGAGCTTAATCAGCGGAGTCACCTAGTGCAG | 28400 fluorescence intensity (a.u.) |
| ATTGATGAATGTTGACAAACCTGGTTTGATTTGGAGGGAACGGAGTCACCTAGTGCAG | 23500 fluorescence intensity (a.u.) |
| TGAAATTAATTTGATGTGATAGATTTCTAGGTTTTCTTTGCGGAGTCACCTAGTGCAG | 64300 fluorescence intensity (a.u.) |
| AAAGATAATTGAAAAGTAAACTTGTTGACAGACGGAATCCCGGAGTCACCTAGTGCAG | 30400 fluorescence intensity (a.u.) |
| TATGATATGTCAAATCCTATAATTTCTTCGTCCCAAAATGCGGAGTCACCTAGTGCAG | 3440 fluorescence intensity (a.u.) |
| ATTCATTAATCTGTACTAATTGATATTGCTAAGCAGCTGCCGGAGTCACCTAGTGCAG | 34200 fluorescence intensity (a.u.) |
| TAGGATTTGACCATAGTAAATTAATTTGGAGGAATTGTTTCGGAGTCACCTAGTGCAG | 3990 fluorescence intensity (a.u.) |
| ATATAATTGATAATAAATCAGGGCATGACATGTCACATATCGGAGTCACCTAGTGCAG | 56400 fluorescence intensity (a.u.) |
| ACATATGTGATTAGTATCAGTTCATCAGTAGTCTTCCAATCGGAGTCACCTAGTGCAG | 18500 fluorescence intensity (a.u.) |
| AATGATTGAAGGATATCCATTTGAATGATGGTATGCTTTACGGAGTCACCTAGTGCAG | 43000 fluorescence intensity (a.u.) |

| Sequence | binding signal |
| --- | --- |
| GTCTCTGTCTCTCGCTCTGATTGAAGTGTTCTGCTGCCATCGGAGTCACCTAGTGCAG | 20400 fluorescence intensity (a.u.) |
| TGGTGTAGGGTTATGATTGGATGAGTAGTGGAGGTAGGTACGGAGTCACCTAGTGCAG | 8550 fluorescence intensity (a.u.) |
| GGTTAATTTGACATAAACAGCGTCAGAAATGTAGTTCATGCGGAGTCACCTAGTGCAG | 57900 fluorescence intensity (a.u.) |
| AATAATTAAATTTGATATAATAAATTAATATGTGATATGTCGGAGTCACCTAGTGCAG | 35700 fluorescence intensity (a.u.) |
| TTGAATGACTACGAATTTGTTTAAATATTTGCATTCCATCCGGAGTCACCTAGTGCAG | 7180 fluorescence intensity (a.u.) |
| ACAATTAACTAATAATAATTAGTGATTACTTATCTTGATTCGGAGTCACCTAGTGCAG | 45300 fluorescence intensity (a.u.) |
| TCTAAATCATTTTAATCATGGTACAGATCTACTGATAATACGGAGTCACCTAGTGCAG | 7740 fluorescence intensity (a.u.) |
| GGCTAATAGTAGGTTGATTAGTCCTTATTGTGCTTGCCCTCGGAGTCACCTAGTGCAG | 28500 fluorescence intensity (a.u.) |
| CCCCATCTGTATTTTAAATTTATATCCGCCACTGATTGTACGGAGTCACCTAGTGCAG | 4240 fluorescence intensity (a.u.) |
| TTGTAATTACATAAATTATACGAATTGTAAAGATTTGGCACGGAGTCACCTAGTGCAG | 54600 fluorescence intensity (a.u.) |
| TTTGATAAAATCATAGATGTAGATTTTAATGTGATCTGAGCGGAGTCACCTAGTGCAG | 6270 fluorescence intensity (a.u.) |
| GTTTATTTATAATTATATTATATTAATATTGTTTGAAAATCGGAGTCACCTAGTGCAG | 8200 fluorescence intensity (a.u.) |
| TAATCAATTAAGAAATTAATTAATCCTTTGCTCCCTGATTCGGAGTCACCTAGTGCAG | 54400 fluorescence intensity (a.u.) |
| GTACCTACCAGTAATTAATCAGCAGGCTCACTGTAATCAACGGAGTCACCTAGTGCAG | 3470 fluorescence intensity (a.u.) |
| CCCCAAATCCCACTCCAATCACCACCGCTTCTTCTCCTCCCGGAGTCACCTAGTGCAG | 6580 fluorescence intensity (a.u.) |
| TTATAATTATTTGTGTTGCAATGTATGTTTTGTTTATATACGGAGTCACCTAGTGCAG | 9980 fluorescence intensity (a.u.) |
| ATAACAGTGATTGATCTGTTAAATATCCGATACGGGTAGGCGGAGTCACCTAGTGCAG | 65200 fluorescence intensity (a.u.) |
| ATGTTCTTTCTTGATTAGACCATCTGATGCTTTGCGCAGTCGGAGTCACCTAGTGCAG | 4480 fluorescence intensity (a.u.) |
| GTAAAAGTTAATTGATTTGTTTATACCCTCAAATAGCCATCGGAGTCACCTAGTGCAG | 58700 fluorescence intensity (a.u.) |
| CAAGATTTTAATAAATGCATAATTTTATGAATCGCATAGACGGAGTCACCTAGTGCAG | 7290 fluorescence intensity (a.u.) |
| CGTTAATCGTTGTGATTGATGTCGGATATGTTTGCCACCACGGAGTCACCTAGTGCAG | 58600 fluorescence intensity (a.u.) |
| GCTACAATAATTAATCAATTAATTAAATTAAATTAAGTGGCGGAGTCACCTAGTGCAG | 55300 fluorescence intensity (a.u.) |
| TATTTTGGACCCATGATAGATTGATTTAGAACATGCGGAGCGGAGTCACCTAGTGCAG | 11400 fluorescence intensity (a.u.) |
| ACCCAAAATTAACTCTAAACTTAAGTTTCAAAATCTAAATCGGAGTCACCTAGTGCAG | 7640 fluorescence intensity (a.u.) |
